Compound activity: PubChem, Buhrlage Lab, Dana-Farber Cancer Institute and Novartis Institutes for BioMedical Research (Cambridge, Mass)
Only some compounds are listed: those with a hit (about 4.6% of all), similar ones and a draw of the others.
USP10 inh: human USP10 deubiquitinase inhibition; Q14694; purified USP10, Ub-rhodamine fluorescence, 60 min; inhibition, % at 20 µM; actives 1.1% (n = 47,000); AID 1645856
UCHL1 inh: inhibitors of human UCHL1 deubiquitinase; inhibition, % at 20 µM; P09936; actives 0.2% (n = 47,000); purified UCHL1, Ub-rhodamine cleavage fluorescence
Target sequence (P09936 whole entry, looked up): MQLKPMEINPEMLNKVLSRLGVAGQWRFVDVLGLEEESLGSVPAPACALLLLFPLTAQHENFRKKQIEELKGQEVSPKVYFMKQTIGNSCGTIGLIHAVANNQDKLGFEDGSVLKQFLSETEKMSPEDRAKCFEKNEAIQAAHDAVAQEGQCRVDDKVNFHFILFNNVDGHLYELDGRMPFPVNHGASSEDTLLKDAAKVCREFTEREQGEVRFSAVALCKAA
USP7 block: inhibitors of human USP7 deubiquitinase; purified USP7, Ub-rhodamine cleavage fluorescence; AID 1645854; Q93009; actives 0.3% (n = 47,000); inhibition, % at 20 µM
USP8 inh: blocks human USP8 ubiquitin-rhodamine cleavage. P40818. AID 1645853. purified USP8, Ub-rhodamine cleavage fluorescence, 30 min. inhibition, % at 20 µM. actives 4.2% (n = 47,000)
Active calls of the source: *. Cut-off read from the data, not from the text of the source: active = inhibition above about 30%; inactive = the rest.

SMILES	USP10 inh	UCHL1 inh	USP7 block	USP8 inh
O=C(CCc1ccccc1)Nc1cc(=O)[nH]c2nc(Cc3ccccc3)nn12	-4	-16	-17	-8
COc1cccc(NC(=O)N2CC[C@H]3NC(=O)[C@H](Cc4ccccc4)N(C)C(=O)[C@H]32)c1	1	4	6	28
CCOC(=O)C1CCN(C(=O)c2ccc3c(=O)n(-c4ccccc4)c(=O)[nH]c3c2)CC1	0	0	-4	0
CC(C)CC(=O)Nc1cc(F)c2nc(N3CCOCC3)ccc2c1	-8	5	-6	80*
COc1ccc(-n2nnc(C(=O)Nc3ccc(F)cc3)c2C)cc1	6	6	5	2
O=C(CC1C(=O)N(Cc2ccccc2)c2nc3ccccc3n21)NCCc1ccccc1 (stereo not given)	9	3	3	17
CCC(=O)Nc1nc2cc(NC(=O)Nc3cc(C)cc(C)c3)ccc2s1	32*	-2	12	60*
Cc1cccc(Nc2cncc(C3CCCN(C(=O)c4cccnc4)C3)n2)n1 (stereo not given)	0	1	1	6
CN(C)CCN(C1CCN(CCc2cccs2)CC1)S(C)(=O)=O	-6	-1	7	10
O=C(Cc1ccccc1)NCC(=O)N1CCC2(CC1)NCCc1[nH]cnc12	-6	-2	-1	18
COc1cccc(N2CCN(c3ccc4nnc(CCC(=O)NCCN5CCCC5)n4n3)CC2)c1	0	-2	-3	-7
COc1ccc(/C=C/C(=O)Nc2nc3n(n2)C(c2ccccc2)CC(=O)N3)cc1 (stereo not given)	21	7	13	73*
CCN1CCc2nc(NC(=O)COc3ccc(Nc4ccccc4)cc3)sc2C1	4	7	6	79*
Cc1nc(-n2cccc2)sc1C(=O)NC1CCCC1	-1	-2	-4	-13
CCOc1ccccc1NC(=O)Cn1c(=O)n(CCC(=O)NCc2ccc3c(c2)OCO3)c(=O)c2sccc21	69*	7	29	54*
COc1ccc(CN2CC(=O)N3CS(=O)(=O)C[C@H]3C2=O)cc1	2	1	4	5
CN(NC(=O)c1cccc(C(F)(F)F)c1)c1c(C#N)c(C(F)(F)F)nn1C	-1	0	0	-6
COC(=O)C1=CC(OC)=C(Cl)C(=O)C12OC(=O)c1c(O)cc(C)cc1O2 (stereo not given)	2	33*	-92	-4
O=C(NC1CCCCC1)c1ccc(SCCN2CCCCC2)nc1	-1	-4	-2	-4
COc1ccc2nc(-c3ccc(NS(C)(=O)=O)c(C)c3)sc2c1	-1	1	-6	-3
Fc1cccc(-c2nnc3sc(-c4ccco4)nn23)c1	0	0	6	43*
COc1cccc(N2CCN(c3ccc4nnc(CCC(=O)NCCC5=CCCCC5)n4n3)CC2)c1	-7	7	-1	69*
Cc1cc(-c2ncc(C)[nH]2)nc(C2CCCN2c2ccnc(C)n2)n1 (stereo not given)	-3	1	3	-6
O=[N+]([O-])c1ccc(-c2nc(NCCCN3CCOCC3)c3ccccc3n2)cc1	0	6	-46	-78
CCOc1ccc(NC(=O)COc2ccccc2OC)c2cccnc12	2	-1	0	33*
SMILES	USP10 inh	UCHL1 inh	USP7 block	USP8 inh
O=C(CCc1nc2sc3c(c2c(=O)[nH]1)CCCCC3)Nc1ccccc1	-6	-1	-1	4
Cc1ccc(NC(=O)CN2C(=O)CSc3ncccc32)cc1	-12	-19	-12	-27
O=C(NC1CC1)c1nc(-c2cn(-c3ccc(F)cc3)nn2)no1	1	-2	0	3
O=C(CSc1c[nH]c2ccccc12)Nc1ccc2c(c1)OCO2	2	2	-4	6
O=C(CNCc1cccc(Cl)c1)N1CCc2ccccc2C1	-1	3	-8	72*
O=C(CCC1CCCCC1)Nc1ccccc1C(=O)N1CCOCC1	27	2	11	80*
O=C(Nc1cccc(F)c1)c1cc(CN2CCOCC2)on1	2	3	2	18
